Laboratory results as given in ChEMBL document CHEMBL1157539, “Thousands of chemical starting points for antimalarial lead identification” (Nature, 2010).

What was measured:
Assay type in all cases: functional
[1] = system: Plasmodium falciparum; assay: GSK_TCMDC: Inhibition of Plasmodium falciparum 3D7 in whole red blood cells, using parasite LDH activity as an index of growth. Test compounds present at 2uM
[2] = system: Plasmodium falciparum; assay: GSK_TCMDC: Inhibition of Plasmodium falciparum Dd2 in whole red blood cells, using parasite LDH activity as an index of growth. Test compounds present at 2uM
[3] = system: HepG2; assay: GSK_TCMDC: Percent inhibition of human HepG2 cell line. Test compounds present at 10uM.

| Compound | Inhibition [1] [%] | Inhibition [2] [%] | Inhibition [3] [%] |
| --- | --- | --- | --- |
| COc1ccc2nc3cc(Cl)ccc3c(NCCc3ccccc3)c2c1.Cl | 94 | 82 | 0 |
| O=C(Nc1cccc(-c2cccc(-c3nc4cc(F)ccc4[nH]3)c2)c1)c1csnn1 | 95 | 29 | 23 |
| CCNc1cc(C)nc(Nc2ccc(F)cc2)n1 | 100 | 57 | 1 |
| COc1cccc(COCC(O)CN(CCc2ccccn2)C(=O)c2ccccc2F)c1 (configuration not stated) | 97 | 30 | 61 |
| Cc1ccc(C(=O)Nc2cc(C(F)(F)F)cc(C(F)(F)F)c2)cc1[N+](=O)[O-] | 100 | 61 | 17 |
| CCS(=O)(=O)Nc1ccc2[nH]cc(C3CCN(CCC4CCN(C(=O)/C=C/c5ccc(Cl)c(Cl)c5)CC4)CC3)c2c1 | 99 | 94 | 34 |
| CCOc1cc(C)ccc1C1CCN(CCCCNC(=O)c2coc(-c3ccc(Cl)cc3)c2)CC1.Cl | 92 | 30 | 34 |
| Cl.O=C(N[C@@H](Cc1ccccc1)[C@H](O)CNC1CCCc2ccccc21)c1cc(C2CCCC2)cc(N2CCCC2=O)c1 (some centres not stated) | 97 | 99 | 31 |
| N#Cc1ccc(CN2CCC(Oc3ccc(NC(=O)c4cccs4)cc3)CC2)cc1.O=C(O)C(F)(F)F | 83 | 82 | 10 |
| Br.Cc1cc(C)c(C)c(OCCCON2C(=N)N=C(N)NC2(C)C)c1C | 94 | 95 | 64 |
| C[C@@H](Oc1cc(-n2cnc3ccc(NC(=O)CCN4CCCCC4)cc32)sc1C(N)=O)c1ccccc1Cl | 100 | 60 | 36 |
| COc1ccccc1C1CCN(CCCCNC(=O)c2ccc(NC(=O)c3ccc(Cl)cc3)cc2)CC1 | 95 | 12 | 21 |
| COc1ccc(NS(=O)(=O)c2ccccc2Br)cc1N1CCN(C)CC1.Cl | 94 | 3 | 2 |
| Cc1ccc(NC(=O)Nc2ccc(Cl)c(C(F)(F)F)c2)cc1-c1ccc(C(=O)NCCN2CCOCC2)cc1 | 98 | 31 | 52 |
| Cc1cc(CNCCCCCCCNCc2cccc([N+](=O)[O-])c2)ccc1O | 100 | 0 | 6 |
| N#Cc1ccc(-c2ccc(C(=O)NCC3CCN(CCN4CCC(c5ccc6c(c5OCC(N)=O)CCCC6)CC4)CC3)cc2)cc1 | 99 | 99 | 56 |
| COc1cc2c(C3CCN(CC4CCC(NC(=O)/C=C/c5ccc(Cl)c(Cl)c5)CC4)CC3)c[nH]c2cn1 (configuration not stated) | 100 | 100 | 44 |
| CN(C)CCN(C)Cc1nc(-c2ccc3c(Nc4ccc(Oc5ccccc5)cc4)ccnc3c2)cs1 | 100 | 100 | 27 |
| Cc1cc(N2CCN(C3CCCCC3)CC2)nc2cccc(O)c12 | 100 | 37 | 12 |
| O=C1COC2(CN1C1CCN(Cc3ccc(O)c(Cl)c3)C1)c1ccccc1-c1ccccc12.O=CO (configuration not stated) | 93 | 63 | 5 |
| COc1ccc(NC(=O)/C=C/c2ccc(Cl)c(C(F)(F)F)c2)cc1OCCN(C(C)C)C(C)C.O=C(O)C(F)(F)F | 95 | 28 | 18 |
| CCOC(=O)C1=C(C)NC(Cn2ccnc2)=C(C(=O)OCC)C1c1ccc(C(C)(C)C)cc1.Cl (configuration not stated) | 100 | 33 | 8 |
| CN(CCCN(C)c1cc(NC(=O)c2ccc(F)cc2)ccn1)Cc1cccc(O)c1.O=C(O)C(F)(F)F | 90 | 0 | 2 |
| COc1ccc2nccc([C@@H](O)CN3CCC(NC(=O)/C=C/c4c[nH]c5c(C)cccc45)CC3)c2c1 | 100 | 88 | 23 |
| CC(=O)c1ccc2c(c1)C(NC(=O)c1cccc(Cl)c1Cl)C(CO)C(C)(C)O2 (configuration not stated) | 99 | 44 | 5 |
| CC(C)CNCc1cccc(-c2cccc(CN(CCCN3CCN(C)CC3)C(=O)/C=C/c3ccccc3)c2)c1.O=C(O)C(F)(F)F | 90 | 88 | 44 |
| Cc1cc(-c2ccc3c(c2)CCN(CCC2CCC(NC(=O)/C=C/c4ccccc4F)CC2)CC3)on1.Cl (configuration not stated) | 94 | 13 | 26 |
| Cc1cccc2nc(-c3cccc(-c4cccc(CN5CCC(CO)CC5)c4)c3)[nH]c12.O=C(O)C(F)(F)F | 100 | 90 | 4 |
| O=C(Nc1ccc(OC2CCN(Cc3ccc(F)cc3)C2)c(Cl)c1)c1ccc(F)cc1.O=C(O)C(F)(F)F (configuration not stated) | 96 | 94 | 10 |
